Laboratory results: PubChem BioAssay
Calls of active or inactive are those of the source.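 Rule for the calls: active = at least 20% inhibition of 6-phosphogluconate dehydrogenase activity; inactive = the rest.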 Where a SMILES comes first, the peptide text is derived from it. [ ]: non-standard residue; d: D form. The star is where a group is joined. NHCH2CH2OH = OCCN*; For = O=C*

Target: 6-phosphogluconate dehydrogenase, decarboxylating (Homo sapiens) (UniProt P52209)
Experiment: 6PGD enzyme inhibitors, primary screen, biochemical, human, recombinant enzyme, NADPH absorbance (AID 1159550)
Settings: recombinant 6PGD, NADPH absorbance 341 nm; at 10 µM; stronger effect = higher value

Chain of 6-phosphogluconate dehydrogenase, decarboxylating (Homo sapiens) (P52209 whole entry, looked up): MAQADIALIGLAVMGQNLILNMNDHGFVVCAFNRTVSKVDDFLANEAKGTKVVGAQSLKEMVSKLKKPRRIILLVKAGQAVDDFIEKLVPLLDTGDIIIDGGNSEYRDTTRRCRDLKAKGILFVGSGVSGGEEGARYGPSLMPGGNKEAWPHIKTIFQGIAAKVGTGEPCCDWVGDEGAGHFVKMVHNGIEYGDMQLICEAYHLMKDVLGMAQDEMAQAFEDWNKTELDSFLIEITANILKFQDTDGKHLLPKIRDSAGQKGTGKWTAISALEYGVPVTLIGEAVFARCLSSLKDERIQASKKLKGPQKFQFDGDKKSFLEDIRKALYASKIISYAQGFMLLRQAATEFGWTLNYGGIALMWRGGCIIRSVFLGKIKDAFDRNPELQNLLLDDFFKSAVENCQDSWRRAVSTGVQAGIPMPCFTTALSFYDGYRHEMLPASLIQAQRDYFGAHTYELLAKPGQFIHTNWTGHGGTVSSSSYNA

inhibition, inactive:
COC(=O)CCC(=O)O[C@H]1CCC2(C)C(CCC3C2C(=O)[C@@H](O)C2(C)C3CC3OC4(CCC(C)CO4)C(C)C32)C1 (stereo partly specified) 4.65%, CC(=O)O[C@@H]1CC2C(C)(C)C(=O)CC[C@]2(C)C2CC[C@]3(C)C(=CC(=O)O[C@H]3c3ccoc3)[C@@]21C (stereo partly specified) 14.2%, COC(=O)C1OC(=O)C2OC23C1(C)CCC1C2(C)CCC(=O)C(C)(C)C2CC(OC(C)=O)C13C (stereo unspecified) -6.02%, CC(=O)O[C@H](CC(=O)[O-])C[N+](C)(C)C -15.2%, O=C(Oc1cc(OC(=O)c2ccccc2)c2c(c1)O[C@H](c1ccc(OC(=O)c3ccccc3)c(OC(=O)c3ccccc3)c1)[C@@H](OC(=O)c1ccccc1)C2)c1ccccc1 -9.47%, Cc1cc(=O)c2c(O)c3c(cc2o1)OC(C)(C)CC3 3.81%, CC(C)c1ccc2c(c1)CC[C@@]1(C)[C@](C)(C(N)=O)CCC[C@]21C 18%, CCCC(=O)OC1(C(=O)CO)CCC2C3CCC4=CC(=O)CCC4(C)C3C(O)CC21C (stereo unspecified) -0.0758%, COc1ccc2c(c1)[C@@]1(C)CC[C@@H](O)C[C@@H]1CC2 13.3%, CO[C@H]1C[C@H](O[C@H]2[C@H](C)[C@@H](O[C@@H]3O[C@H](C)C[C@H](N(C)C)[C@H]3OC(C)=O)[C@@H](C)C[C@@]3(CO3)C(=O)[C@H](C)[C@H](OC(C)=O)[C@@H](C)[C@@H](C)OC(=O)[C@@H]2C)O[C@@H](C)[C@@H]1OC(C)=O -13%, CC=C(C)C(=O)OC1C(OC(C)=O)[C@]2(CO)C(O)C[C@]3(C)C(=CCC4[C@@]5(C)CCC(OC6OC(C(=O)O)C(OC7OC(CO)C(O)C(O)C7O)C(O)C6OC6OC(CO)C(O)C(O)C6O)[C@](C)(CO)C5CC[C@]43C)C2CC1(C)C (stereo partly specified) 10.9%, CC12CCC3c4ccc(O)cc4CCC3C1CCC2OC(=O)CCC1CCCC1 (stereo unspecified) -3.96%, CC(=O)OC1CCC2(C)C(CC(OC(C)=O)C3(C)C2CCC2(C)C(c4ccoc4)OC(=O)C4OC423)C1(C)C (stereo unspecified) -7.87%, C[C@@H]1CC[C@@]2(OC1)O[C@H]1C[C@H]3[C@@H]4CC=C5C[C@@H](O)CC[C@]5(C)[C@H]4CC[C@]3(C)[C@H]1[C@@H]2C 10.6%, CC(=O)OC1CCC2(C)C(CCC3C2CC(=O)C2(C)C3CC3OC4(CCC(C)CO4)C(C)C32)C1 (stereo unspecified) 5.72%, CC(C)CCCCCOC(=O)COc1ccc(Cl)cc1Cl -8.81%, Oc1ccc2c(c1)OC[C@]1(O)Cc3cc(O)c(O)cc3C21 (stereo partly specified) 9.03%, CC(=O)O[C@H]1CC[C@]2(C)C3=CC(=O)[C@@]4(C)C(C[C@@H]5OC6(OCC(C)CC6Br)C(C)[C@@H]54)C3CC[C@H]2C1 (stereo partly specified) 6.67%, COC(=O)c1cc(OC)c(=O)c2c(OC)c(OC)ccc2c1 7.65%, COc1cc(O)c(C(=O)/C=C/c2ccccc2)c(OC)c1 -2.81%, CC(=O)O[C@H]1CC2C(C)(C)[C@H](OC(C)=O)C=C[C@@]2(C)C2CC[C@@]3(C)C(=CC(=O)O[C@@H]3c3ccoc3)[C@]21C (stereo partly specified) 0.19%, COc1cc2c(cc1OC)[C@@H]1C(=O)c3c(O)cc4c(c3O[C@@H]1CO2)C=CC(C)(C)O4 12.7%, COc1ccc(C2COc3cc(O)ccc3C2)c(OC)c1O (stereo unspecified) 1.81%, CC(C)C[C@@H](NC(=O)[C@H](C)NC(=O)CNC(=O)[C@@H](NC=O)C(C)C)C(=O)N[C@@H](C)C(=O)N[C@@H](C(=O)N[C@H](C(=O)N[C@H](C(=O)N[C@@H](Cc1c[nH]c2ccccc12)C(=O)N[C@H](CC(C)C)C(=O)N[C@@H](Cc1c[nH]c2ccccc12)C(=O)N[C@H](CC(C)C)C(=O)N[C@@H](Cc1c[nH]c2ccccc12)C(=O)N[C@H](CC(C)C)C(=O)N[C@@H](Cc1c[nH]c2ccccc12)C(=O)NCCO)C(C)C)C(C)C)C(C)C (For-VGA[dL]A[dV]VVW[dL]W[dL]W[dL]W-NHCH2CH2OH) 10.9%, COC(=O)[C@]1(C)CC[C@]2(C)CC[C@]3(C)C4=CCc5c(cc(OC(C)=O)c(OC(C)=O)c5C)[C@]4(C)CC[C@@]3(C)[C@@H]2C1 10.1%, COC(=O)C[C@H]1C(C)(C)C(OC(C)=O)[C@]2(O)C=C3C4CC(=O)O[C@@H](c5ccoc5)[C@]4(C)CCC3[C@@]1(C)C2=O (stereo partly specified) -4.04%
